These results are taken from PubChem BioAssay.

Assay [1] in a line: antimalarial activity against Dd2 strain (AID 2302;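 active = growth inhibition above 50% at the single 2 µM test dose, taken to imply half-maximal potency below 2 µM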;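 note: 0% = DMSO untreated growth and 100% = chloroquine plus artemisinin killed control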). Particulars: P. falciparum Dd2 in RBCs, LDH growth readout, 72 h; at 2 µM; active compounds read high.
Assay [2] in a line: human hepatoma cell viability loss – ATP luminescence, cytotoxicity control for P. falciparum antimalarial project, primary screen (AID 2303;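 active = inhibition above 50%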;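 note: 0% = DMSO wells and 100% = digitonin-killed cells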). The note with it: HepG2 viability, 24-48 h, at 10 µM, active compounds read high.
For assay [3], the target named is L-lactate dehydrogenase (Plasmodium falciparum (isolate CDC / Honduras)) (UniProt Q27743). Description: PfLDH activity inhibition – cell lysate, 3D7 strain, counter-screen for P. falciparum growth inhibition project (AID 2304).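 Note: 0% = vehicle and 100% = reference inhibitor.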 The note with it: P. falciparum 3D7 crude extract, LDH APAD/NBT absorbance; at 2 µM; active compounds read high. In general terms: A counterscreen serves to expose hits that act by an unwanted route or on another target.

Assay [4] in a line: inhibition of 3D7 malaria parasite growth – strain 3D7 (AID 2306).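 Note: 0% = DMSO wells and 100% = chloroquine plus artemisinin control wells.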 Particulars: P. falciparum 3D7 erythrocytic growth, LDH absorbance, 72 h; at 2 µM; active compounds read high.
For assay [5], the target named is Calcium-dependent protein kinase 1 (Plasmodium falciparum (isolate 3D7)) (UniProt P62344). Put plainly: PfCDPK1 kinase inhibitors, biochemical, TCAMS library (AID 1159585; cut-off not given, nearly all actives have IC50 up to about 0.98 µM;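 note: inhibitors leave more ATP so luminescence rises with inhibition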). Particulars: recombinant PfCDPK1, Kinase-Glo ATP depletion luminescence. (In Kinase-Glo more light means more ATP remaining.)
In assay [6] the target is Plasmodium falciparum protein kinase 6 (PK6, PF3D7_1337100) (UniProt Q8IDW1). Description: PfPK6 kinase inhibitors, biochemical, TCAMS library (AID 1159586). Particulars: recombinant PfPK6, Kinase-Glo ATP depletion luminescence.
In assay [7] the target is Protein kinase 7 (PK7), Plasmodium falciparum 3D7 (PF3D7_0213400) (UniProt Q7YTF7). Description: inhibition of Plasmodium PK7 catalytic activity – biochemical, TCAMS antimalarial set, Kinase-Glo luminescence (AID 1159587). Particulars: recombinant PfPK7, Kinase-Glo ATP depletion luminescence.
For assay [8], the target named is Calcium-dependent protein kinase 4 (Plasmodium falciparum (isolate 3D7)) (UniProt Q8IBS5). Description: PfCDPK4 kinase inhibitors, biochemical, TCAMS library (AID 1159588; cut-off not given, nearly all actives have IC50 up to about 0.91 µM). The note with it: recombinant PfCDPK4, Kinase-Glo ATP depletion luminescence.

Unmarked numbers belong to inactive results. For some assays here: Potency and affinity values are given separately. The source made the active and inactive calls. Unless noted, the rule behind the calls is not given here. Residues, ends and D or L forms follow the SMILES beside them. *: point of attachment. Boc = CC(C)(C)OC(=O)*

Chain of Calcium-dependent protein kinase 4 (Plasmodium falciparum (isolate 3D7)) (Q8IBS5 whole entry, looked up): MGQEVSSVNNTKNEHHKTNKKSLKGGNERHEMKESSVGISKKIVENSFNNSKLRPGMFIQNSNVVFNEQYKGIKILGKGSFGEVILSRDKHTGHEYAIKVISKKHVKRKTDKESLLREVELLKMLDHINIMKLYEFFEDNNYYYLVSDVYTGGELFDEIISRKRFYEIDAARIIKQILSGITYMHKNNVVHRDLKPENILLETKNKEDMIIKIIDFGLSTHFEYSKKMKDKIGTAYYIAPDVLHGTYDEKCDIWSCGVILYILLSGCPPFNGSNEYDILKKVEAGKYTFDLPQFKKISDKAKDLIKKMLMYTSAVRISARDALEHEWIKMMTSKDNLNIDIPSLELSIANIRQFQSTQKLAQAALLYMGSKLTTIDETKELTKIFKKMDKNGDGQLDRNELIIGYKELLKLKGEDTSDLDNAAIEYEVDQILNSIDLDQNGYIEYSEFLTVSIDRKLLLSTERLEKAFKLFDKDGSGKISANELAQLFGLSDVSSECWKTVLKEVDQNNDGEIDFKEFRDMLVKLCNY
Chain of Calcium-dependent protein kinase 1 (Plasmodium falciparum (isolate 3D7)) (P62344 whole entry, looked up): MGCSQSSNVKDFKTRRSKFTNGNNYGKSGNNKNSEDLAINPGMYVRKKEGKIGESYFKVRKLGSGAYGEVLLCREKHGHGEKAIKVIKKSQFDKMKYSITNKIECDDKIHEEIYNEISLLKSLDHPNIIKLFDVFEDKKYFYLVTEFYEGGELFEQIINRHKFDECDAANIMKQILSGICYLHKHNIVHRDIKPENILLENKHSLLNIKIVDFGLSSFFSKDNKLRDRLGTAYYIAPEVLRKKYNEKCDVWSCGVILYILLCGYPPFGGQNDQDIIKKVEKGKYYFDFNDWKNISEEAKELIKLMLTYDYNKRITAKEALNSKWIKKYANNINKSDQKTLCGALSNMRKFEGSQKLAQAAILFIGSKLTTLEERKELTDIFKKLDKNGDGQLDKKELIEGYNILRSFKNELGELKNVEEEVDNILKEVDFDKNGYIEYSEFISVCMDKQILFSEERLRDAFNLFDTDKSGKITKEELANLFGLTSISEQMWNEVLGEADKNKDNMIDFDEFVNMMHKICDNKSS
Chain of Plasmodium falciparum protein kinase 6 (PK6, PF3D7_1337100) (Q8IDW1 1-305): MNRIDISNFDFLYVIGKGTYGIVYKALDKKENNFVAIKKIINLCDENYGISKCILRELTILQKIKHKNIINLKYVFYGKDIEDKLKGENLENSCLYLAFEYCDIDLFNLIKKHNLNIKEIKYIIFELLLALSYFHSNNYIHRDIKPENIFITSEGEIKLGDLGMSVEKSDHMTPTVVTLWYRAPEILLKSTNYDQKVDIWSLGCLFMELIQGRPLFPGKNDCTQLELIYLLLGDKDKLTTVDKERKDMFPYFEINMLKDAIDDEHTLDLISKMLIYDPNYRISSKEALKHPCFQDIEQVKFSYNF
Chain of Protein kinase 7 (PK7), Plasmodium falciparum 3D7 (PF3D7_0213400) (Q7YTF7 1-343): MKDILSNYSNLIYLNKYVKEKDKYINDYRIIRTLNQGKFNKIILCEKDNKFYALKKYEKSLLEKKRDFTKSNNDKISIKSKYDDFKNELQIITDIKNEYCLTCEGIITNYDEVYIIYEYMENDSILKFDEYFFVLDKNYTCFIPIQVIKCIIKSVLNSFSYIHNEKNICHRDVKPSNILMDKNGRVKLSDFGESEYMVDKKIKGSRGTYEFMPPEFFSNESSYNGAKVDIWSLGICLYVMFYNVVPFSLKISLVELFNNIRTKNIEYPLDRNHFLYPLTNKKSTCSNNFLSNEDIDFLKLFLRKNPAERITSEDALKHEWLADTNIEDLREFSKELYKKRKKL
Chain of L-lactate dehydrogenase (Plasmodium falciparum (isolate CDC / Honduras)) (Q27743 whole entry, looked up): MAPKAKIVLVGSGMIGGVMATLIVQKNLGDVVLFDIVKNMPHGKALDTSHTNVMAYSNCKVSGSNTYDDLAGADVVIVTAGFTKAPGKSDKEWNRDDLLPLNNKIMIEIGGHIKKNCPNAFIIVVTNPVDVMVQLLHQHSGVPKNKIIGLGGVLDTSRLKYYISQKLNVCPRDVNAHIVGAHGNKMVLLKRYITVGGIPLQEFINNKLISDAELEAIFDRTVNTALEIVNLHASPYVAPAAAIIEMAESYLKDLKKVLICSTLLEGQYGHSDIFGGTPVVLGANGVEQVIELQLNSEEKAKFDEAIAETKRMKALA

`C[C@@H](CNc1ccnc(Nc2ccc3[nH]c(=O)[nH]c3c2)n1)c1ccccc1`: the growth inhibition in assay [1] was 1%; in assay [4], 100% (active). Moreover, the inhibition is 42% in assay [2] and -3% in assay [3]. Moreover, the outcome in assay [5], in assay [6], in assay [7] and in assay [8] was inactive.

In the case of `CC1(C)OC[C@]2(C)[C@@H](CC[C@]3(C)C4=CC(=O)CCC4CC[C@@H]23)O1` (some centres not stated), the growth inhibition in assay [1] was 95% (active); in assay [4] it was 97% (active). The inhibition in assay [2] is -2%; in assay [3] it was 1%. Moreover, the result in assay [5], in assay [6], in assay [7] and in assay [8] was inactive.

Turning to `CC(C)c1ccc(CN2CCCCC(NC(=O)c3cc(-c4ccccc4F)cs3)C2)cc1` (configuration not stated), the growth inhibition in assay [1] was 84% (active); in assay [4], 99% (active). For the same molecule, the inhibition in assay [2] is 18%; in assay [3], -2%. In addition, the result in assay [5], in assay [6], in assay [7] and in assay [8] was inactive.

Regarding `COC(=O)CC[C@H](NC(=O)[C@H](C)NC(=O)OC(C)(C)C)C(=O)OC` (Boc-Ala-Glu(OMe)-OMe), the results for the growth inhibition in assay [1] and in assay [4] were 0% and 95% (active), respectively. The inhibition in assay [2] was 12%; in assay [3], -2%. Also, the outcome in assay [5], in assay [6], in assay [7] and in assay [8] was inactive.

As to `CC1CCN(Cc2c(O)ccc3c(=O)c(-c4nc5ccccc5s4)c(N)oc23)CC1`, the growth inhibition in assay [1] was 99% (active); in assay [4] it was 98% (active). Further, the inhibition in assay [2] is 2%; in assay [3] it was -6%. In addition, the result in assay [5], in assay [6], in assay [7] and in assay [8] was inactive.

For `Clc1ccc(CNc2nc(NCCc3cnc[nH]3)nc(Nc3ccc4c(c3)OCO4)n2)cc1`, the growth inhibition in assay [1] is 6%; in assay [4] it was 84% (active). Further, the inhibition was 8% in assay [2] and -2% in assay [3]. Further, the result in assay [5], in assay [6], in assay [7] and in assay [8] was inactive.

As for `CN1CCN(c2ccnc3ccc(NC(=O)Cc4ccc(OCc5ccccc5)cc4)cc23)CC1`, the results for the growth inhibition in assay [1] and in assay [4] were 89% (active) and 100% (active), respectively. The inhibition was 6% in assay [2] and -1% in assay [3]. Also, the outcome in assay [5], in assay [6], in assay [7] and in assay [8] was inactive.

Take `O=C(/C=C/c1ccc(Cl)cc1)NCCCCCN1CCCC(C(=O)Nc2ccc(Cl)cc2)C1` (configuration not stated): the growth inhibition is 6% in assay [1] and 94% (active) in assay [4]. Also, the inhibition in assay [2] was 24%; in assay [3], 8%. Further, the result in assay [5], in assay [6], in assay [7] and in assay [8] was inactive.

As to `CCC(C)NCC(O)(c1ccc(Cl)cc1)c1ccc(Cl)cc1` (configuration not stated), the growth inhibition in assay [1] was 76% (active); in assay [4], 95% (active). Also, the inhibition in assay [2] was 5%; in assay [3], 0%. Also, the result in assay [5], in assay [6], in assay [7] and in assay [8] was inactive.

As to `Cc1ccc(CNC(=O)[C@H](Cc2ccccc2)Nc2cc(C)nc(NCc3ccccc3C)n2)cc1`, the growth inhibition in assay [1] is 50% (active); in assay [4], 97% (active). Further, the figures for the inhibition in assay [2] and in assay [3] were 23% and 0%, respectively. Besides, the result in assay [5], in assay [6], in assay [7] and in assay [8] was inactive.

With `Cc1nc(-c2nc(N3CCC(O)CC3)ncc2-c2ccsc2)sc1C`, the growth inhibition in assay [1] is 35%; in assay [4] it was 83% (active). The inhibition in assay [2] was 6%; in assay [3] it was -2%. Further, the result in assay [5], in assay [6], in assay [7] and in assay [8] was inactive.

In the case of `Cc1[nH]c(C)c(-c2ccc(-c3ccc(OCC(F)(F)F)cc3)nc2)c(=O)c1Cl`, the growth inhibition in assay [1] was 96% (active); in assay [4], 94% (active). For the same molecule, the inhibition in assay [2] was 3%; in assay [3], 4%. For the same molecule, the outcome in assay [5], in assay [6], in assay [7] and in assay [8] was inactive.

Turning to `CCOCn1c(-c2ccccc2)cc2c3c(N)nc(N)nc3ccc21`, the growth inhibition was 66% (active) in assay [1] and 91% (active) in assay [4]. For the same molecule, the results for the inhibition in assay [2] and in assay [3] were 62% (active) and -4%, respectively. The result in assay [5], in assay [6], in assay [7] and in assay [8] was inactive.

For `O=C(CCCCCNC(=O)c1ccc(O)c(-c2cccc(C(F)(F)F)c2)c1)NCCN1CCCCC1`, the growth inhibition in assay [1] is 0%; in assay [4], 99% (active). Also, the inhibition in assay [2] is -5%; in assay [3] it was 4%. Besides, the result in assay [5], in assay [6], in assay [7] and in assay [8] was inactive.

Consider `FC(F)(F)c1ccc2nc(-c3ccc(-c4cccc(CNCC5CCCO5)c4)s3)[nH]c2c1` (configuration not stated), for which the growth inhibition in assay [1] and in assay [4] was 99% (active) in each case. For the same molecule, the inhibition was 37% in assay [2] and -7% in assay [3]. Besides, the result in assay [5], in assay [6], in assay [7] and in assay [8] was inactive.

Consider `Cc1onc(-c2ccccc2)c1-c1nc(NC2CCCC(C)C2)no1` (configuration not stated), for which the growth inhibition is 46% in assay [1] and 101% (active) in assay [4]. Moreover, the inhibition in assay [2] was 22%; in assay [3], -3%. For the same molecule, the result in assay [5], in assay [6], in assay [7] and in assay [8] was inactive.

With `COc1cccc(NC(=O)Nc2cc(-c3ccc4[nH]ncc4c3)cc3c2CNC3=O)c1`, the growth inhibition is 100% (active) in assay [1] and 98% (active) in assay [4]. For the same molecule, the inhibition was 3% in assay [2] and 5% in assay [3]. In addition, the result in assay [5], in assay [6], in assay [7] and in assay [8] was inactive.

On to `CC(C)OC(=O)c1ccccc1S(N)(=O)=O`, for which the growth inhibition in assay [1] was -2%; in assay [4], 97% (active). The inhibition was -6% in assay [2] and 1% in assay [3]. Moreover, the outcome in assay [5], in assay [6], in assay [7] and in assay [8] was inactive.

Turning to `Cc1ccc2[nH]c(-c3ccc(/C=C/C(=O)NC4CCN(Cc5ccccc5)CC4)cc3)nc2c1C`, the growth inhibition in assay [1] is 92% (active); in assay [4], 101% (active). Moreover, the inhibition in assay [2] is 22%; in assay [3], 4%. The outcome in assay [5], in assay [6], in assay [7] and in assay [8] was inactive.

A word on the inhibition: it is the drop in the measured response relative to a control, in per cent.
